DRV1 agonist – GPR32 (DRV1) agonism, beta-arrestin recruitment. O75388. CHO-K1 GPR32 beta-arrestin PathHunter luminescence, 90 min; zero percent set by DMSO-only wells. activation, % at 76.9 µM. hit rate 2.5% among 48,000. AID 1346428;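 active = activation of at least 60% and not above a set upper limit, about 1 call in 100 departs from these limits; inconclusive = activation of 40% to 60%, or above that upper limit; inactive = activation under 40%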; also: 0% is about no effect
Target sequence (O75388 whole entry, looked up): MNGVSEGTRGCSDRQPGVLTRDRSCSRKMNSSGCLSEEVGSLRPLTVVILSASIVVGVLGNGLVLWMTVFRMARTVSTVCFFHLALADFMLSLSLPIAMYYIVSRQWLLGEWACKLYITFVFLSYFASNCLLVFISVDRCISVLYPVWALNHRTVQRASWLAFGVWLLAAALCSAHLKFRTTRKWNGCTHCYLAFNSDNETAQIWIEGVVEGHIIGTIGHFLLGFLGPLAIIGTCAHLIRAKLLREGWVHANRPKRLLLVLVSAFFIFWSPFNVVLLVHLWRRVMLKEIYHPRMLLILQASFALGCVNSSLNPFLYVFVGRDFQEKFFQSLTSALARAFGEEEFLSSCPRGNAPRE
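Using DMSO wells as EC0, agonist-induced signal was taken as chemiluminescence from beta-Gal reconstituted upon beta-arrestin recruitment to GPR32 in CHO-K1 cells after 90 min compound treatment.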
HTT-AS promoter – activators of huntingtin-antisense promoter activity | HEK293 HTT-AS promoter firefly luciferase reporter, 24 h; response scale: percent change from vehicle, -100% = no light | Potency, µM (doses to about 57.5 µM), inactives show top-dose activity change, positive = activation, actives largely listed as activators | AID 1508624 | hit rate 0.24% among 48,000; also: potency is read from the fitted curve at half-maximal effect; nearly all actives have a fitted effect of over 55% in size
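Firefly luciferase signal from promoter-reporter HEK293 cells was scaled between vehicle (0%) and zero RLU (-100%). Compounds were tested at final concentrations of up to 57.5 uM over 24 h at 37 degrees C. PTC124 at 50 uM final served as control inhibitor.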
HTT prom inh – inhibits huntingtin promoter activity; hit rate 0.93% among 48,000; HEK293 HTT promoter firefly luciferase reporter, 24 h; Potency, µM (top dose mostly 57.5 µM), inactives show top-dose activity change, negative = inhibition, usual class: inhibitors; AID 1508623; also: potency is read from the fitted curve at half-maximal effect; nearly all actives have a fitted effect of over 50% in size
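HEK293 Fluc reporter, 2,500 cells/well, 24 h pre-culture; cpds up to 57.5 uM final, 24 h 37 degrees C; Dual-Glo, 10 min RT; normalized vehicle = 0%, zero RLU = -100%.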
* marks the source's active call; other numbers are inactive results; ? = inconclusive; nt = not tested or not shown; [ ] = dose if it differs, or a comment. Rows were chosen to be rich in hits. Some 3.7% of all compounds tested hit in one or more screens of this group. Unless noted, calls follow the shape of the dose curve; as a rule, active = well fitted curve in the direction sought with a large enough effect; inconclusive = small, poorly fitted or top-dose-only effect, or another doubt; inactive = no such curve, though single readings can be large; an effect the other way counts as inactive or inconclusive.

SMILES	DRV1 agonist	HTT-AS promoter	HTT prom inh
COc1cc(NC(=O)c2ccc(-c3nc(COc4ccccc4)c(C)o3)cc2)cc(OC)c1	-17.4	-47.8%	14.1µM*
COc1cc2oc(=O)c(CC(=O)NCCc3ccccc3F)c(C)c2cc1OC	77.0*	nt	nt
O=C(CCCCCCCCC#CI)Oc1ccccc1	6.3	-18.9%	-2.6%
COc1cc2nc(-c3cc(F)ccc3O)nc(N[C@@H]3CNC[C@@H]3C(C)(C)O)c2cc1OC	nt	4.7%	?
NS(=O)(=O)c1ccc(NC(=O)c2ccc3c(c2)CCN3S(=O)(=O)c2ccccc2)cc1	33.0	-29.8%	-22.9%
CC(=O)Nc1ccc(NS(=O)(=O)c2ccc3[nH]c4c(c3c2)CCCCC4)cc1	80.0*	-33.2%	-35.6%
O=C(NCCc1ccc(Cl)cc1)c1ccc2c(c1)N(Cc1ccc(F)cc1Cl)C(=O)CS2	9.0	-34.5%	?
Cc1cccc(N(C)c2nc3ccc(C)cc3n3nnnc23)c1	-23.9	nt	nt
CCOc1ccc(NC(=O)c2c(C)nn(-c3ccc(F)cc3)c2-n2cccc2)cc1	20.9	-8.6%	-17.2%
CC(C)c1ccc2oc(-c3cccc(NC(=O)c4ccc5c(c4)OCCO5)c3)nc2c1	-2.2	25.0%	-10.6%[11.5 µM]
CCc1ccc(NC(=O)CN(c2ccc(C)cc2)S(=O)(=O)c2cccs2)cc1	-2.8	-9.1%	2.8%
CCN1CCN(C(=O)Cn2ncc3c4ccccc4n(Cc4c(C)cc(C)cc4C)c3c2=O)CC1	-16.8	-20.9%	-13.5%
O=C(O)[C@@H](c1ccc(OCc2ccc3ccccc3n2)cc1)C1CCCC1	nt	14.0%	6.3%
CCOc1ccc(CNC(=O)Cn2nc(N3CCN(c4ccccc4)CC3)ccc2=O)cc1	36.4	-26.4%	-14.7%
O=C1CC(c2ccc(Cl)cc2)c2cc3c(cc2N1)OCCO3 (stereo unspecified)	80.4*	-28.8%	?
COC(=O)c1ccc(NC(=O)CN2C(=O)c3cccc4cccc2c34)cc1	4.5	5.3%[11.5 µM]	4.1%
CSc1cccc(NC(=O)C2CCN(S(=O)(=O)c3ccc4[nH]c5c(c4c3)CCCCC5)CC2)c1	5.2	-25.2%	?
CC(C)C1C(=O)Nc2ccc(S(=O)(=O)NCCc3ccc(Cl)cc3)cc21 (stereo unspecified)	87.3*	-30.0%	?
O=C(NC1CC1)c1ccc(Cn2c(SCc3ccc(F)cc3)nc3cccnc32)cc1	63.3*	9.9%	-7.9%
CC(=O)N1CCc2cc(S(=O)(=O)NC(Cc3ccccc3)C(=O)Nc3cc(C)cc(C)c3)ccc21 (stereo unspecified)	-12.5	-2.4%	-23.3%
Cc1nc2c(-c3ccc(F)cc3)c(C)nn2c(C)c1CCC(=O)N1CCN(c2ccccc2)CC1	-6.1	-13.6%	-10.0%
Cc1ccc(Oc2nc3ccccn3c(=O)c2/C=C(\C#N)c2nc3ccccc3s2)c(C)c1	13.9	1.6%[11.5 µM]	-4.0%[11.5 µM]
CCc1ccc(NC(=O)CN2C(=O)CCSc3ccccc32)cc1	63.1*	-18.6%	-20.4%
CCc1cccc(NC(=O)Cn2c(=O)ccc3cc(S(=O)(=O)N4CCC(C)CC4)ccc32)c1	12.2	-32.6%	?
O=C(Nc1cccc(C(F)(F)F)c1)c1cc(-c2ccc3c(c2)OCCO3)on1	94.0*	-8.4%	?
SMILES	DRV1 agonist	HTT-AS promoter	HTT prom inh
NC(=O)c1nc(Nc2ccccc2)sc1NC(=O)c1c(F)cccc1F	-1.7	?	13.8%
Cc1ccc(-n2nc3ccc(NC(=O)Cc4ccc(Cl)cc4)cc3n2)cc1	21.4	-10.3%	-10.7%
CCCCCn1c(=O)[nH]c2cc(C(=O)N3CCN(c4cccc(C(F)(F)F)c4)CC3)ccc2c1=O	60.8*	-33.1%	?
CCOc1ccc(NC(=O)N2CCN(Cc3cc(=O)n4nc(-c5ccc(OC)cc5)sc4n3)CC2)cc1	-2.8	-9.0%	-22.8%
CC(=O)c1cccc(NC(=O)C2CCN(c3nnc(-n4cccc4)s3)CC2)c1	?	-17.3%	-19.5%
COc1ccc(-c2csc(=Nc3ccccc3)n2CCO)cc1F	96.3*	21.0%	?
CCOC(=O)c1c(C)n(-c2ccccc2)c2ccc(OC(=O)c3cccc(Cl)c3)cc12	-11.5	-4.5%	2.2%
COc1ccc(CNC(=O)CN(c2ccc(C)cc2)S(=O)(=O)c2c(C)n[nH]c2C)cc1	-2.4	-5.4%	-5.1%
CNC1CCC(N(Cc2cccc(-c3ccncc3)c2)C(=O)c2sc3c(F)ccc(F)c3c2Cl)CC1 (stereo unspecified)	nt	-16.0%	-14.5%
O=C(O)C1(Cc2cccc(Nc3nccs3)n2)CCC(Oc2cccc(Cl)c2F)CC1 (stereo unspecified)	nt	-13.5%	-7.7%
CC(C)C(C)C=CC(C)C1CCC2C3=CC=C4CC(O)CCC4(C)C3CCC21C (stereo unspecified)	nt	-21.1%	?
